SARS PLpro yeast: inhibitors of SARS-CoV papain-like protease in yeast. S. cerevisiae expressing SARS-CoV PLpro, growth rescue. hit rate 0.19% among 330,000. Potency, µM (top dose mostly 32.9 µM), for the others: at the highest dose activity, positive = growth rescue, actives largely listed as activators. AID 485353; calls by dose curve; also: potency is read from the fitted curve at half-maximal effect; 0% is about no effect; nearly all actives have a fitted effect of over 55% in size
NS1 inh: blocks influenza NS1 protein function; Potency, µM (highest dose often 46.1 µM), inactives show top-dose activity, positive = more growth; hit rate 0.4% among 270,000; AID 2326; calls by dose curve; also: potency is read from the fitted curve at half-maximal effect; actives are rising curves; nearly all actives have a fitted effect of over 50% in size
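Recovery from NS1-induced slow growth read by OD600 in budding yeast switched to galactose assay medium (pH 6.0, -URA) at 1:100 dilution. Compound 23 nl per well; the matching strain lacking NS1 serves as control.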
CHX counter: counter-screen hit for Shiga toxin inhibitors, cycloheximide; cell reporter, cycloheximide protein synthesis inhibition counterscreen; max response, %; hit rate 12% among 300,000; in the data active = max response mostly above about 13%, no sharp cut-off; inactive = mostly below about 14%; also: read at 38.3 µM for the half of the compounds with a filed dose; 0% is about no effect
Pf growth 96h: inhibits malaria parasite growth, 96 h. AID 504834. Potency, µM (highest dose often 28.7 µM), for inactives: top-dose activity change, negative = inhibition, most hits filed as inhibitors. P. falciparum luciferase reporter growth, 96 h. hit rate 6.9% among 320,000; also: potency is read from the fitted curve at half-maximal effect; % is scaled to controls: 0 for no effect and ±100 for the full control effect
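Infected RBCs, 2% Hct / 0.05% parasitemia final; luciferase-reporter P. falciparum; cpd 96 h, 37 C, 5% CO2; luciferase detection reagent; luminescence.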
Shiga inhibitor: inhibitors of Shiga toxin in Vero cells; Vero cells, Shiga toxin protein synthesis inhibition reporter; inhibition, % at 38.7 µM; hit rate 9.2% among 290,000; AID 2315; in the data active = inhibition mostly above about 28%, no sharp cut-off; inactive = mostly below about 43%; also: 0% is about no effect
Pf growth 48h: inhibits P. falciparum growth in the first generation, 48 h; hit rate 5.9% among 310,000; P. falciparum luciferase growth in erythrocytes, 48 h; Potency, µM (doses to about 28.7 µM), inactives show top-dose activity change, negative = inhibition, most hits filed as inhibitors; AID 504832; also: potency is read from the fitted curve at half-maximal effect; % is scaled to controls: 0 for no effect and ±100 for the full control effect
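Growth was read as firefly luciferase luminescence after a 48 h, 37 C, 5% CO2 exposure of compounds to reporter-bearing P. falciparum cultures (0.1% parasitemia, 2% hematocrit final) in Albumax-supplemented RPMI 1640.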
Active calls of the source: *; [ ] = another dose, or the depositor's remark. This is a sample that favours compounds with a hit; in the whole collection about 21% have one here. Unless noted, calls follow the shape of the dose curve; as a rule, active = well fitted inhibition curve with a large enough effect; inconclusive = small, poorly fitted or top-dose-only effect, or another doubt; inactive = no such curve, though single readings can be large or run the other way.

CN1CCN(C=NC2=NN(c3cccc(C(F)(F)F)c3)CC2)CC1 was read as SARS PLpro yeast -17%, NS1 inh -11%, CHX counter 21*, Pf growth 96h 0%, Shiga inhibitor 20 and Pf growth 48h 57%.
Screening CC1Sc2ccc(C(=O)Nc3ccc(S(=O)(=O)N(C)C)cc3)cc2NC1=O (centres undefined) returned SARS PLpro yeast 2%, Pf growth 96h inconclusive and Pf growth 48h inconclusive.
Screening CCCc1cc(=O)oc2cc(OCC(=O)NCCCN3CCCC3=O)ccc12 returned SARS PLpro yeast 1%, NS1 inh -7%, CHX counter -3, Pf growth 96h inconclusive, Shiga inhibitor -7 and Pf growth 48h 9%.
For COc1ccc(COn2nnc3ccc(S(=O)(=O)N4CCOCC4)cc32)cc1F the results were SARS PLpro yeast -1%, Pf growth 96h inconclusive and Pf growth 48h inconclusive.
Screening c1ccc(C2[C@H]3CN(Cc4cccnc4)[C@H](c4ccccc4)C34CC2(c2ccccc2)C4)cc1 (some centres undefined) returned SARS PLpro yeast -20%, NS1 inh -42%, CHX counter -5, Pf growth 96h 3.3µM*, Shiga inhibitor 5 and Pf growth 48h 4.1µM*.
`COc1ccc(C(CC(=O)Nc2cc(OC)cc(OC)c2)n2cccc2)cc1` (centres undefined) gave SARS PLpro yeast 17%, NS1 inh 15%, CHX counter -1, Pf growth 96h inconclusive, Shiga inhibitor -6 and Pf growth 48h 13µM*.
OCC1(Cc2ccccc2)CCN(Cc2cnc(-c3ccc(Cl)cc3)nc2)CC1 was read as SARS PLpro yeast 0%, NS1 inh 2%, CHX counter 39*, Pf growth 96h 32%, Shiga inhibitor 91* and Pf growth 48h inconclusive.
Screening CC1CCC2(CC1)NC(=O)N(CC(=O)Nc1ccc3c(c1)OCCCO3)C2=O (centres undefined) returned SARS PLpro yeast 6%, Pf growth 96h 2% and Pf growth 48h inconclusive.
`CCOC(=O)C(C)Sc1nc2c(c(-c3cccs3)c1C#N)CCC2` (centres undefined) gave SARS PLpro yeast -2%, NS1 inh -9%, CHX counter -1, Pf growth 96h 10µM*, Shiga inhibitor 13 and Pf growth 48h inconclusive.
O=S(=O)(c1cccs1)N1CN(Cc2ccco2)c2nc3ccccc3nc21 was read as SARS PLpro yeast 0%, NS1 inh -6%, CHX counter 31*, Pf growth 96h inconclusive, Shiga inhibitor 40* and Pf growth 48h inconclusive.
`Oc1ccc(CN2CCCc3ccccc32)c2cccnc12` gave SARS PLpro yeast 19%, NS1 inh -55%, CHX counter -2, Pf growth 96h 12%, Shiga inhibitor 14 and Pf growth 48h 13µM*.
COc1cc2c(c3oc(=O)cc(CC(=O)O)c13)CCC(C)(C)O2 was read as SARS PLpro yeast 1%, NS1 inh -9%, CHX counter 7, Pf growth 96h 5.2µM*, Shiga inhibitor 17 and Pf growth 48h inconclusive.
CCOC(=O)C(=O)NCC(c1cccs1)S(=O)(=O)c1ccc(F)cc1 (centres undefined) was read as Pf growth 96h 12µM* and Pf growth 48h inconclusive.
`COC(=O)c1ccccc1S(=O)(=O)N1CCC(NC(=O)c2ccccc2)CC1` gave SARS PLpro yeast 0%, NS1 inh 9%, CHX counter -1, Pf growth 96h -21%, Shiga inhibitor -4 and Pf growth 48h inconclusive.
Screening C=CCn1c(=O)c2c(nc3n2CC(C)CN3Cc2ccccc2)n(C)c1=O (centres undefined) returned SARS PLpro yeast -1%, NS1 inh -3%, CHX counter -8, Pf growth 96h inconclusive, Shiga inhibitor -2 and Pf growth 48h inconclusive.
For Cc1ccc(NC(=O)C2CC(O)CN2C(=O)OCc2ccccc2)cc1C (centres undefined) the results were SARS PLpro yeast 0%, NS1 inh -3%, CHX counter 1, Pf growth 96h inconclusive, Shiga inhibitor -5 and Pf growth 48h inconclusive.
`Cc1cc(C(c2nnnn2Cc2ccccc2)N2CCOCC2)c(C)n1-c1ccc2c(c1)OCO2` (centres undefined) gave SARS PLpro yeast 0%, NS1 inh -6%, CHX counter 18*, Pf growth 96h 22%, Shiga inhibitor 42* and Pf growth 48h 9.3µM*.
COc1ccc(C(=O)NCc2ccc3[nH]c(C)cc3c2)cc1OC was read as SARS PLpro yeast 0%, CHX counter -1, Pf growth 96h inconclusive, Shiga inhibitor -8 and Pf growth 48h -17%.
For CC(C)N=c1scc(-c2cccs2)n1/N=C/c1ccc(O)c(O)c1O the results were SARS PLpro yeast -75%, NS1 inh -5%, CHX counter 16*, Pf growth 96h inconclusive, Shiga inhibitor 60* and Pf growth 48h -16%.
Screening COc1ccc(S(=O)(=O)N(C)CC(=O)NCCc2ccccc2)cc1OC returned SARS PLpro yeast 0%, NS1 inh -4%, CHX counter -2, Pf growth 96h 15µM*, Shiga inhibitor -16 and Pf growth 48h inconclusive.
O=C(CN1CCOCC1)NN=C1CCCCCCCCCCC1 was read as SARS PLpro yeast 7%, NS1 inh -3%, CHX counter 1, Pf growth 96h -15%, Shiga inhibitor -2 and Pf growth 48h 11%.
`Cc1cc2n(n1)C(c1c[nH]c3ccccc13)Nc1ccccc1-2` (centres undefined) gave SARS PLpro yeast -36%, NS1 inh -72%, CHX counter 29*, Pf growth 96h -15%, Shiga inhibitor 41* and Pf growth 48h 24%.
For CC(C)(C)OC(=O)NCCCC[C@H](NC(=O)c1nc[nH]c1C(=O)N1CCN(C(=O)OC(C)(C)C)CC1)C(=O)OC(C)(C)C the results were SARS PLpro yeast -2%, NS1 inh 0%, CHX counter 1, Pf growth 96h 8.3µM*, Shiga inhibitor -18 and Pf growth 48h inconclusive.
Screening Cc1ccc2[nH]c(=O)c(CN(CCN3CCOCC3)C(=O)Nc3ccccc3F)cc2c1 returned SARS PLpro yeast 6%, NS1 inh -24%, CHX counter -1, Pf growth 96h 7%[5.75 µM], Shiga inhibitor -2 and Pf growth 48h inconclusive.
CC(CN1C(C)CCCC1C)OC(=O)c1ccccc1F (centres undefined) was read as SARS PLpro yeast -1%, NS1 inh 3%, CHX counter -2, Pf growth 96h 19%, Shiga inhibitor -4 and Pf growth 48h 32%.
`Cc1ccccc1OCC(=O)N(Cc1ccco1)c1c(N)n(Cc2ccccc2)c(=O)[nH]c1=O` gave SARS PLpro yeast 0%, Pf growth 96h -15% and Pf growth 48h -27%.
Cc1ccc2ccc[n+](Cc3ccccc3)c2c1 was read as SARS PLpro yeast 5%, Pf growth 96h 0.52µM* and Pf growth 48h 0.41µM*.
For COc1ccc(CNC(=O)c2ccc3c(=O)n(CCCN4CCCC4=O)c(=S)[nH]c3c2)cc1 the results were SARS PLpro yeast -1%, CHX counter -1, Pf growth 96h 4.1µM*, Shiga inhibitor 14 and Pf growth 48h inconclusive.
`COCCCNC(=S)Nc1cccc2ncccc12` gave SARS PLpro yeast 3%, CHX counter -1, Pf growth 96h -7%, Shiga inhibitor -11 and Pf growth 48h -3%.

Bioassay records as filed in PubChem BioAssay.
